# Reference: PubChem BioAssay AID493001 (Johns Hopkins Ion Channel Center, 2010)
# In all, about 1,900 compounds went through this assay and about 430 (23%) were called active.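 The calls were made as follows: active = duplicate-averaged calcium rise in uninduced cells above buffer wells' mean plus 5 SD; inactive = the rest.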 The list is a sample of the results.
# Assay: compound-evoked calcium rise in non-induced M3R cells, confirmation, artefact control for RGS4 inhibitor project, cell-based, HEK293 M3R, no carbachol, second counter-screen (AID 493001)
# Conditions: Fluo-4 calcium, at 10 µM; active compounds read high, normalised: buffer wells 0%, carbachol wells 100%
row,Structure (SMILES),calcium response (agonist-mode artifact)
1,COCCCNC(=S)N(CCN(C)C)Cc1cc2cc3c(cc2[nH]c1=O)OCCO3,inactive
2,C[C@H](NC(=O)c1nc[nH]c1C(=O)NCC(=O)OC(C)(C)C)c1ccccc1,inactive
3,CCOc1ccc(NC(=O)C/C(C)=N/NC(=O)Cc2cccs2)cc1,inactive
4,CCOC(=O)C1=NN(c2ccc(Cl)cc2)/C(=C/C2=NCCc3cc(OC)c(OC)cc32)S1,7% (active)
5,O=C(/C=C/c1ccc(Cl)c([N+](=O)[O-])c1)c1ccc(O)cc1,inactive
6,COc1ccc(OC)c(S(=O)(=O)N2CCCC(C(=O)N3CCC(C(N)=O)CC3)C2)c1 (configuration not stated),inactive
7,Cc1ccc(S/C(=N\S(=O)(=O)c2ccc(Cl)cc2)c2ccccc2)cc1,25% (active)
8,COC(=O)Cn1cc(/C=C/[N+](=O)[O-])c2ccccc21,11.5% (active)
9,C#CCOc1ccc(/C=C2/C(=O)ON=C2C)cc1OCC,inactive
10,O=C(O)C(c1ccccc1)N1C(=O)/C(=C\c2ccc(-c3cccc(Cl)c3)o2)SC1=S (configuration not stated),599% (active)
11,Oc1ccc(/C=N/Nc2ccc(C(F)(F)F)cn2)cc1O,inactive
12,Cc1ccsc1/C=N/n1c(=S)[nH]nc(C)c1=O,inactive
13,O=C(Nc1ccccc1)OCc1cc(-c2ccc(Cl)cc2)on1,inactive
14,Cc1nc(-c2ccccc2)sc1C(=O)/C=C/c1ccccc1,22.5% (active)
15,O=C(NCCCc1ccccc1)C1CCC(CNc2c(N3CCCCC3)c(=O)c2=O)CC1 (configuration not stated),inactive
16,O=C1NC(c2ccc(-c3ccccc3[N+](=O)[O-])o2)C(C(=O)c2ccc(Cl)cc2)C(O)(C(F)(F)F)N1 (configuration not stated),7% (active)
17,COc1ccc(C(C[N+](=O)[O-])n2nc(C)cc2C)cc1 (configuration not stated),16% (active)
18,CCOc1ccc(/C=N/NC(=O)CSc2ccccn2)cc1O,inactive
19,CC(C)Cc1nc(Nc2ccc(S(=O)(=O)N3CCCC3)cc2)c2nnn(Cc3ccccc3)c2n1,inactive
20,O=C(Nc1ccc(Cl)cc1)OCc1cc(-c2ccccc2)on1,inactive
21,C1=C(N2CCOCC2)/C(=C/c2nc3ccccc3[nH]2)CC1,185% (active)
22,COc1ccc(S(=O)(=O)Nc2ccc(O)c(Sc3nc4ccccc4s3)c2)cc1,inactive
